For 6 molecules, outcome and AC50 results are on record in PubChem BioAssay (EPA / NIEHS).

Inconclusive results are not listed. The source made the active and inactive calls. How the source made its calls, unless noted: active means hit-call score of the fitted dose curve at least 0.9, where 1 is the maximum; inactive means score below 0.9.

Read-out in test [1]: Interleukin-1 alpha (IL1a), IL1A (gene 3552)
As to the kind of experiment: BSK_LPS_IL1a: BioMAP Diversity Plus: LPS Assay for Interleukin-1 alpha (IL1a) Biomarker Activity (AID 2283080). Particulars: primary human HUVEC with PBMC; actives raise or lower the signal. In short, it runs like this:
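Readout is IL-1a level by ELISA, 24 h post-dose, fitted as gain or loss relative to DMSO. System: LPS-activated human primary co-culture of vascular endothelium and peripheral blood mononuclear cells, with parallel SRB total-protein cytotoxicity.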

Read-out in test [2]: Monocyte Chemoattractant Protein-1 (MCP1), CCL2 (gene 6347)
Description: BSK_LPS_MCP1: BioMAP Diversity Plus: LPS Assay for Monocyte Chemoattractant Protein-1 (MCP1) Biomarker Activity (AID 2283081). Particulars: primary human HUVEC with PBMC; actives raise or lower the signal. In short, it runs like this:
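Secreted MCP-1 read by ELISA at 24 h post-dosing in an LPS-activated co-culture of endothelial cells with peripheral blood mononuclear cells. Fits run in both directions, DMSO as baseline; parallel SRB staining tracks overt cytotoxicity.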

Test [3] can be described thus: BSK_LPS_PGE2: BioMAP Diversity Plus: LPS Assay for Prostaglandin E2 (PGE2) Biomarker Activity (AID 2283082). Particulars: primary human HUVEC with PBMC; actives raise or lower the signal. An outline of the steps: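 HUVEC plus PBMC co-culture stimulated with LPS; secreted PGE2 quantified by ELISA 24 h after chemical dosing. Activity fitted bidirectionally against DMSO as negative control and baseline; parallel SRB total-protein staining served as cytotoxicity check.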

Read-out in test [4]: Macrophage colony-stimulating factor (MCSF), CSF1 (gene 1435)
As to the kind of experiment: BSK_LPS_MCSF: BioMAP Diversity Plus: LPS Assay for Macrophage colony-stimulating factor (MCSF) Biomarker Activity (AID 2283083). The note with it: primary human HUVEC with PBMC; actives raise or lower the signal. An outline of the steps: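 Bidirectional fitting against DMSO was applied to M-CSF levels read by ELISA at 24 h post-dose. The system pairs human umbilical vein endothelium with peripheral blood mononuclear cells; parallel SRB staining tracked cytotoxicity.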

Read-out in test [5]: Tissue Factor, F3 (gene 2152)
Description: BSK_LPS_TissueFactor: BioMAP Diversity Plus: LPS Assay for Tissue Factor Biomarker Activity (AID 2283084). The note with it: primary human HUVEC with PBMC; actives raise or lower the signal. An outline of the steps: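 Compound was added to an endothelial cell/PBMC co-culture, and after 24 h tissue factor (CD142) was read by ELISA. Gain or loss of signal was fitted against a DMSO baseline, and parallel SRB staining (560 nm) tracked overt cytotoxicity.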

Read-out in test [6]: Tumor necrosis factor (Homo sapiens) (UniProt P01375)
Description: BSK_LPS_TNFa: BioMAP Diversity Plus: LPS Assay for Tumour Necrosis Factor alpha (TNFa) Biomarker Activity (AID 2283085). The note with it: primary human HUVEC with PBMC; actives raise or lower the signal. In short, it runs like this: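 Human umbilical vein endothelial cells co-cultured with PBMC were exposed to test chemical and TNFa measured by ELISA 24 h after dosing. Bidirectional curve fitting was done relative to DMSO as negative control and baseline.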

Read-out in test [7]: Vascular cell adhesion molecule 1 (VCAM1), VCAM1 (gene 7412)
As to the kind of experiment: BSK_LPS_VCAM1: BioMAP Diversity Plus: LPS Assay for Vascular cell adhesion molecule 1 (VCAM1) Biomarker Activity (AID 2283086). The note with it: primary human HUVEC with PBMC; actives raise or lower the signal. An outline of the steps: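 Human umbilical vein endothelial cells co-cultured with peripheral blood mononuclear cells under LPS stimulation were exposed to test chemical for 24 h. VCAM-1 levels were then measured by ELISA, with bidirectional curve fitting relative to DMSO as negative control and baseline.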

Read-out in another test: CD38, CD38 (gene 952)
As to the kind of experiment: BSK_SAg_CD38: BioMAP Diversity Plus: SAg Assay for CD38 Biomarker Activity (AID 2283087). Particulars: primary human HUVEC with PBMC; actives raise or lower the signal. In short, it runs like this:
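Fluorescence ELISA of cell-surface CD38 served as the read-out, with either increase or decrease fitted against DMSO controls. Cells were a human umbilical vein endothelium plus PBMC co-culture under SEB/TSST-1 stimulation, measured 24 h after dosing.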

Read-out in a further test: CD40, CD40 (gene 958)
Description: BSK_SAg_CD40: BioMAP Diversity Plus: SAg Assay for CD40 Biomarker Activity (AID 2283088). The note with it: primary human HUVEC with PBMC; actives raise or lower the signal. An outline of the steps: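 CD40 is measured by fluorescence ELISA in an endothelial/PBMC primary human co-culture at 24 h post-dose. Fitting is bidirectional, DMSO baseline. Parallel SRB staining (560 nm) flags cytotoxicity.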

Read-out in the next test: CD69, CD69 (gene 969)
As to the kind of experiment: BSK_SAg_CD69: BioMAP Diversity Plus: SAg Assay for CD69 Biomarker Activity (AID 2283089).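 On AC50: cell surface CD69 protein quantified by ELISA with fluorescence detection.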 Particulars: primary human HUVEC with PBMC; actives raise or lower the signal. An outline of the steps: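 ELISA, fluorescence read-out: CD69 on human umbilical vein endothelial cell + PBMC co-culture, 24 h post-dosing. Gain or loss of signal fitted bidirectionally against DMSO baseline.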

Read-out in test [8]: Monocyte Chemoattractant Protein-1 (MCP1), CCL2 (gene 6347)
Description: BSK_SAg_MCP1: BioMAP Diversity Plus: SAg Assay for Monocyte Chemoattractant Protein-1 (MCP1) Biomarker Activity (AID 2283090). The note with it: primary human HUVEC with PBMC; actives raise or lower the signal. In short, it runs like this:
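MCP-1 levels in the endothelial–PBMC SAg co-culture were quantified by ELISA at 24 h post-dosing; both increases and decreases versus DMSO scored. Cytotoxicity monitored by SRB total protein in parallel cultures.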

Read-out in test [9]: E-selectin (Homo sapiens) (UniProt P16581)
Description: BSK_SAg_Eselectin: BioMAP Diversity Plus: SAg Assay for Eselectin Biomarker Activity (AID 2283091). The note with it: primary human HUVEC with PBMC; actives raise or lower the signal. In short, it runs like this: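 Cell-surface E-selectin is read by ELISA at 24 h in the SAg co-culture of HUVEC and PBMC. Curves are fitted in both directions relative to DMSO. Parallel SRB total-protein staining tracks overt toxicity.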

Read-out in test [10]: Monokine induced gamma interferon (MIG), CXCL9 (gene 4283)
As to the kind of experiment: BSK_SAg_MIG: BioMAP Diversity Plus: SAg Assay for Monokine induced gamma interferon (MIG) Biomarker Activity (AID 2283092). The note with it: primary human HUVEC with PBMC; actives raise or lower the signal. In short, it runs like this: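 ELISA readout of MIG/CXCL9; primary human umbilical vein endothelial cells co-cultured with peripheral blood mononuclear cells; 24 h post-dose; gain/loss fit vs DMSO baseline.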

Test [11] can be described thus: BSK_SAg_PBMCCytotoxicity: PBMC Cytotoxicity Assessment in the BioMAP Diversity Plus: SAg Assay (AID 2283093).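 Further: PBMC viability measured as Alamar Blue reduction fluorescence at 546/580 nm; fitted both ways against DMSO so a hit may be loss or gain of signal.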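 On AC50: PBMC superantigen activated with SEB plus TSST-1 one hour after compound addition.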 The note with it: primary human HUVEC with PBMC. In short, it runs like this: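 HUVEC/PBMC co-culture; PBMC exposed to chemical 1 h before SEB and TSST-1 activation (20 ng/mL each), incubated 90 h, then Alamar Blue 6 h, fluorescence 546/580 nm. Bidirectional fit versus DMSO baseline.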

Read-out in test [12]: Interleukin-8 (IL8), CXCL8 (gene 3576)
As to the kind of experiment: BSK_SAg_IL8: BioMAP Diversity Plus: SAg Assay for Interleukin-8 (IL8) Biomarker Activity (AID 2283094). The note with it: primary human HUVEC with PBMC; actives raise or lower the signal. An outline of the steps:
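Human umbilical vein endothelial cells co-cultured with peripheral blood mononuclear cells; IL-8 measured by ELISA 24 h after chemical dosing. Bidirectional concentration-response fitting used DMSO as negative control and activity baseline.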

Test [13] can be described thus: BSK_SAg_Proliferation: Cell Proliferation Assessment in the BioMAP Diversity Plus: SAg Assay (AID 2283095).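 Further: relative cell number as total protein by SRB absorbance in sub-confluent culture.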 Particulars: primary human HUVEC with PBMC. In short, it runs like this:
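Human umbilical vein endothelial cells co-cultured with peripheral blood mononuclear cells; total protein measured by sulforhodamine B staining (0.1% SRB after 10% TCA fixation), absorbance at 560 nm, at 96 h. Bidirectional fit against DMSO baseline.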

Test [14] can be described thus: BSK_SAg_SRB: Viability Assessment in the BioMAP Diversity Plus: SAg Assay (AID 2283096).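 Further: cells read one day after compound addition; hits may be either gain or loss of signal compared with DMSO.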 The note with it: primary human HUVEC with PBMC. In short, it runs like this:
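Human umbilical vein endothelial cells co-cultured with PBMC, read 24 h after compound dosing. Total protein measured by sulforhodamine B staining (0.1% SRB after 10% TCA fixation, absorbance 560 nm); bidirectional fit versus DMSO baseline.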

Test [15] addresses human CYP19A1, CYP19A1 (gene 1588) (UniProt P11511). As to the kind of experiment: NVS_ADME_hCYP19A1: NovaScreen (NVS) CYP450-related Enzyme Activity (ADME) Assay for human CYP19A1 (AID 2283098; active means hit-call score of the fitted dose curve at least 0.9, where 1 is the maximum;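 further: potency for inhibitors seen as loss of fluorescent enzyme signal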). In short, it runs like this:
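Recombinant enzyme in a cell-free format, read 0.5 h after dosing by fluorescence from a fluorogenic substrate. Loss of signal was fitted against acetonitrile as baseline. Primary screen in duplicate at 10 uM, actives then tested in concentration series.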

In test [16] the target is human CYP1A1, CYP1A1 (gene 1543) (UniProt P04798). As to the kind of experiment: NVS_ADME_hCYP1A1: NovaScreen (NVS) CYP450-related Enzyme Activity (ADME) Assay for human CYP1A1 (AID 2283100; active means hit-call score of the fitted dose curve at least 0.9, where 1 is the maximum). An outline of the steps:
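Chemicals were first tested in duplicate at 10 uM, and those passing a 30% inhibition threshold were rerun as concentration series topping at 20 uM. Fluorescence read-out of recombinant enzyme turnover after 1 h, relative to acetonitrile.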

Sequence of human CYP1A1, CYP1A1 (gene 1543) (P04798 whole entry, looked up): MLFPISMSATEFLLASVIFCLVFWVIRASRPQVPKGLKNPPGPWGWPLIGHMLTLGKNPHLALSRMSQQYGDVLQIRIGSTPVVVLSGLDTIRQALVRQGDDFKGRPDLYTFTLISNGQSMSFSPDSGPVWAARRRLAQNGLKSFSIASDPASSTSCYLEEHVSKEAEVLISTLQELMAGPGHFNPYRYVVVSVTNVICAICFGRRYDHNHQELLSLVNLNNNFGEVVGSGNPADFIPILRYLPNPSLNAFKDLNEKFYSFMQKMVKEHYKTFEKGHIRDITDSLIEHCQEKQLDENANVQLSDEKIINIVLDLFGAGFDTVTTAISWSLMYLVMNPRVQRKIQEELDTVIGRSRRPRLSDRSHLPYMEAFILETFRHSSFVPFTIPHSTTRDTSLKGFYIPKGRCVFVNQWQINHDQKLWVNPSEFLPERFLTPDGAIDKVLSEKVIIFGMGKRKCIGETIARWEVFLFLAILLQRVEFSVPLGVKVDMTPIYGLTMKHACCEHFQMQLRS
Sequence of Tumor necrosis factor (Homo sapiens) (P01375 whole entry, looked up): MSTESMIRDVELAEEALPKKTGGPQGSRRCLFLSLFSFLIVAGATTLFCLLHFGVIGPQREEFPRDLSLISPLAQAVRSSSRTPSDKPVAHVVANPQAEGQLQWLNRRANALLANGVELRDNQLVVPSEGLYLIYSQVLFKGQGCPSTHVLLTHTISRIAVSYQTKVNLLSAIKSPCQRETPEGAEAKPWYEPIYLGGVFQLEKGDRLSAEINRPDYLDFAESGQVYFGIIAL
Sequence of E-selectin (Homo sapiens) (P16581 whole entry, looked up): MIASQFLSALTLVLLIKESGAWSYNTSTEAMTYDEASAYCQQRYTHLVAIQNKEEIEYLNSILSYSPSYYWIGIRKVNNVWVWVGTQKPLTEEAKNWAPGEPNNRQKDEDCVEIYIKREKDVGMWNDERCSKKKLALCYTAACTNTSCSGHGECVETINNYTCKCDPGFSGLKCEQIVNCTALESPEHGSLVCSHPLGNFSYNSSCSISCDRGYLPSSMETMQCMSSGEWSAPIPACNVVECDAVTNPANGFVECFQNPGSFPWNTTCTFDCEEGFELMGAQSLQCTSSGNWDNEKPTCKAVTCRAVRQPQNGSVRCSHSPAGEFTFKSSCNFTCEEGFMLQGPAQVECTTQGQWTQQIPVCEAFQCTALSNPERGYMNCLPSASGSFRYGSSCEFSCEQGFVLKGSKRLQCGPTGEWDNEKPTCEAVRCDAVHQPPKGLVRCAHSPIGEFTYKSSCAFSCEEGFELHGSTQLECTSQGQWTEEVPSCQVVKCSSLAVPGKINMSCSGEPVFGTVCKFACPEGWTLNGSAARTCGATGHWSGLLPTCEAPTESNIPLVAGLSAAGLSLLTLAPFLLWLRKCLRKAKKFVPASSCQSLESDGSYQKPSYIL
Sequence of human CYP19A1, CYP19A1 (gene 1588) (P11511 whole entry, looked up): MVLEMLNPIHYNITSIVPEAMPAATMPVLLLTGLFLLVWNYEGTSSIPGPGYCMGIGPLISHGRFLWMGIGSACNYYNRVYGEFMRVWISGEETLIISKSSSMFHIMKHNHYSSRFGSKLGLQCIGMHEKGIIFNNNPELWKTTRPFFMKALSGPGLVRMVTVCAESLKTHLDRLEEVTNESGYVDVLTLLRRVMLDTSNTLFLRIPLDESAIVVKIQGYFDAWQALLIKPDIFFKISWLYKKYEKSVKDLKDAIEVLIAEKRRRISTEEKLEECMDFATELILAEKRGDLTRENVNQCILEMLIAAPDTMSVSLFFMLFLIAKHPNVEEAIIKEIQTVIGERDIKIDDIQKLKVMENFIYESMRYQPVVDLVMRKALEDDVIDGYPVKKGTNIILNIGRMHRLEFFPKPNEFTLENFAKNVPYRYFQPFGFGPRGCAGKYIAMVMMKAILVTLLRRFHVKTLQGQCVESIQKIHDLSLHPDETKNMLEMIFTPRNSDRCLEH

As for `Cc1nc(N(C)C)nc(OC(=O)N(C)C)c1C`, the outcome in [1], in [2], in [3], in [4], in test [5] and in test [6] was inactive. Besides, the outcome is “inactive” in test [7]; “inactive” in the test with CD38, CD38 (gene 952); “inactive” with CD40, CD40 (gene 958); “inactive” with CD69, CD69 (gene 969); “inactive” in test [8]; “inactive” in [9]. Moreover, the result in [10], in test [11], in test [12], in test [13] and in test [14] was inactive.
As usually defined, the AC50 is the concentration giving half of the maximal activity seen. Regarding `COC(=O)c1c(C(F)F)nc(C(F)(F)F)c(C2=NCCS2)c1CC(C)C`, the outcome in test [1] was “inactive”; in test [5], “inactive”; in test [7] it was “inactive”; with CD69, CD69 (gene 969), “inactive”; in test [8], “inactive”; in test [10], “inactive”. Also, in test [12], the result was inactive. Besides, the AC50 in test [3] was 12.2 µM (active); in [4], 14.3 µM (active); in test [6] it was 8.66 µM (active); in the test with CD38, CD38 (gene 952), 25.7 µM (active); in the test with CD40, CD40 (gene 958) it was 24 µM (active); in [9], 20 µM (active). Besides, the AC50 is 12.1 µM (active) in test [11], 14.6 µM (active) in [13] and 32.5 µM (active) in test [14].
In the case of `CC(C)(C)C(=O)C(Oc1ccc(Cl)cc1)n1cncn1` (stereo not given), the outcome in test [1], in [2], in test [3], in test [4], in test [5] and in test [6] was inactive. The outcome is “inactive” in [7]; “inactive” with CD38, CD38 (gene 952); “inactive” with CD40, CD40 (gene 958); “inactive” in the test with CD69, CD69 (gene 969); “inactive” in test [8]; “inactive” in test [9]. Besides, the outcome in test [10], in test [11], in [12], in test [13] and in test [14] was inactive. Also, the AC50 in test [15] was 2.38 µM (active); in test [16], 1.62 µM (active).
As to `CC1(C)C(C(=O)OC(C#N)c2cccc(Oc3ccccc3)c2)C1(C)C` (stereo not given), the result in [1], in [2], in test [4], in test [5], in test [7] and in [8] was inactive. Also, the result in test [10] and in test [11] was inactive. The AC50 was 6.92 µM (active) in [3]; 5.68 µM (active) in [6]; 12.1 µM (active) in the test with CD38, CD38 (gene 952); 14.1 µM (active) with CD40, CD40 (gene 958); 12.2 µM (active) in the test with CD69, CD69 (gene 969); 13.1 µM (active) in test [9]. Moreover, the figures for the concentration at half-maximal activity (AC50) in test [12], in [13] and in [14] were 26.8 µM (active), 15.3 µM (active) and 7.56 µM (active), respectively.
As for `COc1ccc(-c2ccccc2)cc1NNC(=O)OC(C)C`, the outcome in [1] is “inactive”; in test [2], “inactive”; in test [4], “inactive”; in [5] it was “inactive”; in [7], “inactive”; with CD38, CD38 (gene 952), “inactive”. In addition, the outcome in the test with CD40, CD40 (gene 958) was “inactive”; with CD69, CD69 (gene 969), “inactive”; in test [8], “inactive”; in test [9], “inactive”; in [10], “inactive”; in test [11], “inactive”. Besides, the result in test [12], in [13] and in test [14] was inactive. Further, the AC50 is 1.84 µM (active) in [3], 4.44 µM (active) in [6] and 0.597 µM (active) in [16].
With `CC1(C)CCC(=Cc2ccc(Cl)cc2)C1(O)Cn1cncn1` (stereo not given), the result in test [1], in [2], in [3], in [4], in test [5] and in test [6] was inactive. The outcome was “inactive” in test [7]; “inactive” in the test with CD38, CD38 (gene 952); “inactive” with CD40, CD40 (gene 958); “inactive” with CD69, CD69 (gene 969); “inactive” in test [8]; “inactive” in [9]. Besides, the result in test [10], in test [11], in test [12], in [13] and in [14] was inactive. The AC50 in [16] was 0.908 µM (active).
